Compounds with a hit are over-represented: about 3.1% of the library has one in this group of screens.
LMP1 NFkB inh = EBV LMP1-driven NF-kappaB luciferase reporter inhibitors, primary screen, cell-based, luminescence, single point. inhibition, % at 12.5 µM. LMP1-induced NF-kappaB luciferase reporter cells. hit rate 0.69% among 350,000; in the data active = inhibition above about 41%;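 note: 0% = neutral control wells and 100% = reference inhibitor control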
EWS-Fli inh = EWS/Fli-driven NR0B1 reporter inhibitors, primary screen, A673 cells, NR0B1 luciferase, luminescence, MLPCN library; AID 651661, 2012; viability-normalised; hit rate 0.67% among 350,000; inhibition, % at 12.6 µM;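 active = mean inhibition of at least 50% after viability correction, with every replicate also passing that limit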;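 note: firefly luciferase signal divided by Alamar Blue viability fluorescence both relative to DMSO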
PAX8 reporter = inhibitors of PAX8-driven TPO luciferase reporter, primary screen, RMG-I cells, single concentration | SteadyGlo, 24 h | inhibition, % at 12.6 µM | hit rate 1.2% among 360,000 | AID 652154, 2013;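 active = mean replicate inhibition at least 60% with every replicate also reaching 60%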;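 note: luciferase light reporting Pax8 driven TPO promoter activity; plate controls were median of neutral control wells for no effect and mitoxantrone controls for full effect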
LGR2 antag = inhibitors of bursicon-induced LGR2 CRE-luciferase signal, primary screen, cell-based, HEK293, CRE-luciferase reporter, bursicon stimulation. bursicon-stimulated, 4 h. inhibition, % at 9.99 µM. hit rate 0.35% among 380,000. AID 720647, 2013;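 active = drop in luminescence signal, shown as inhibition above about 50% in the replicate tests, limit read from the data, passing the limit was not always enough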;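 note: agonist challenge used bursicon conditioned medium at about half maximal strength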
TROY NFkB inh = inhibitors of TROY-driven NF-kB signaling, primary screen, Q293 LMP1-TROYcd cells, NF-kB luciferase, uHTS. Q293 LMP1-TROYcd NF-kB luciferase reporter, 4 h. inhibition, % at 10 µM. hit rate 0.98% among 360,000;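 active = compounds whose plate-normalised and pattern-corrected inhibition of the luciferase reporter signal at the single screening dose is 50% or more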
TWEAK-Fn14 inh = inhibitors of TWEAK-Fn14 signaling, primary screen, luciferase reporter cells, uHTS. TWEAK-stimulated Fn14 reporter cells, luciferase luminescence, 8 h. inhibition, % at 10 µM. hit rate 2% among 360,000. AID 1159606, 2016; in the data active = inhibition above about 50%
* hit, by the source's call; ? = inconclusive; nt = no result given.

SMILES	LMP1 NFkB inh	EWS-Fli inh	PAX8 reporter	LGR2 antag	TROY NFkB inh	TWEAK-Fn14 inh
CCOC(=O)COc1ccc(Br)cc1/C=C\c1[nH]c(=O)[nH]c(=O)c1[N+](=O)[O-]	2	-10	6	nt	3	74*
OC[C@@H]1[C@@H](c2ccccc2)C2(CN(Cc3nccs3)C2)N1Cc1cccnc1	nt	-6	-2	7	nt	nt
Cc1ccnc(SCc2ccc(C(=O)O)cc2)n1	-2	3	5	-9	-12	108*
COc1ccc(NC(=O)CCS(=O)(=O)c2ccc3c(c2)CCN3C(C)=O)cc1	58*	-14	1	6	-2	-14
Cc1cc(NC2CCCC2)n2ncc(-c3ccccc3)c2n1	9	62*	-2	63*	81*	90*
O=C(Oc1ccc2ccccc2c1Br)N1CCCCCC1	-37	nt	nt	nt	66*	65*
COc1ccc([Si](C)(C)[C@H]2[C@H](CCO)O[C@@]3(C(=O)N(Cc4ccccc4)c4ccc(N5CCC5=O)cc43)[C@@H]2C)cc1	nt	6	110*	nt	nt	nt
COc1ccc(S(=O)(=O)N2CCCCN3[C@H](CO)[C@@H](c4ccc(C#CC(C)C)cc4)[C@@H]3C2)cc1	nt	7	-23	2	nt	nt
COCc1cn(CC[C@@H]2CC[C@@H](NC(=O)c3ccccc3)[C@@H](CO)O2)nn1	nt	5	-17	24	nt	nt
C/C=C/c1ccc2c(c1)O[C@@H](CN(C)C(C)=O)[C@@H](C)CN([C@H](C)CO)S2(=O)=O	nt	-9	nt	-13	nt	nt
C[C@H]1CN([C@@H](C)CO)S(=O)(=O)c2ccc(C#CC3CC3)cc2O[C@@H]1CN(C)C(=O)c1ccncc1	nt	2	nt	-5	nt	nt
O=C(C[C@H]1CC[C@@H]2[C@H](COC[C@H](O)CN2Cc2nccs2)O1)NCc1ccc(Cl)cc1	nt	8	6	-4	nt	nt
O=C(Nc1ccc(-c2nc3ccccc3o2)cc1)c1ccc(N2C(=O)C3C4C=CC(C4)C3C2=O)cc1 (stereo not drawn)	-3	nt	nt	0	57*	21
Cc1noc(C)c1NC(=O)N(C)C[C@@H]1Oc2ccc(NC(=O)Cn3cnnn3)cc2CC(=O)N([C@H](C)CO)C[C@@H]1C	nt	-14	-16	-8	nt	nt
CCCN1Cc2cccc(C(=O)N3CCN(c4cc(Cl)ccc4C)CC3)c2C1=O	3	nt	nt	nt	33	-9
COc1cccc(CN2C(=O)C(C)N(C(=O)c3c(F)cccc3F)c3ccccc32)c1 (stereo not drawn)	18	20	20	6	38	74*
Oc1c(C=Nc2ccccc2Cl)[nH]c2ccccc12	-40	-30	-106	-52	52*	26
O=C(N/N=C/c1ccccn1)c1ccco1	-3	nt	-30	nt	-21	-13
CC(NC1CCCC1)c1ccccc1 (stereo not drawn)	-1	10	18	nt	76*	16
CCNC(=O)[C@@H]1[C@@H](CO)[C@@H]2Cn3c(ccc(-c4ccccc4F)c3=O)[C@@H]2N1C(C)=O	nt	-1	1	-11	nt	nt
CS(=O)(=O)c1ccc(C(=O)NCCN2C(=O)S/C(=C\c3cccnc3)C2=O)cc1[N+](=O)[O-]	-9	64*	30	69*	15	83*
CC(C)CC(NC(=O)C1CCC(C)CC1)C(=O)Nc1ccc2c(c1)OCCO2 (stereo not drawn)	3	-15	-76	-9	31	68*
Cc1ccc(-c2ccc([C@H]3[C@H](CO)N4CCCCN(C(=O)c5ccc(F)cc5)C[C@@H]34)cc2)cc1	nt	10	-10	-2	nt	nt
CC(=O)Nc1ccc(Sc2ccc([N+](=O)[O-])o2)cc1	-100	61*	114*	10	37	95*
Cc1cc(C(=O)CSc2nnc3ccccn23)c(C)n1-c1ccccc1	81*	nt	81*	98*	79*	101*
SMILES	LMP1 NFkB inh	EWS-Fli inh	PAX8 reporter	LGR2 antag	TROY NFkB inh	TWEAK-Fn14 inh
COc1ccc(C(C(=O)NC2CCCCC2)N(Cc2cccs2)C(=O)Cc2c[nH]c3ccccc23)cc1 (stereo not drawn)	2	nt	52	nt	30	65*
Cc1ccc(CS(=O)(=O)c2ccc(C(=O)N3CCCCC3)cc2[N+](=O)[O-])cc1	5	13	22	8	19	24
CNc1cccnc1C=NNC(N)=S	67*	20	30	28	2	-8
CC1Cc2ccccc2N1c1ncnc2nc[nH]c12 (stereo not drawn)	1	nt	nt	nt	30	60*
O=C(C[C@@H]1C[C@H]2c3cc(NC(=O)NC4CCCCC4)ccc3O[C@H]2[C@@H](CO)O1)NCc1cccnc1	nt	-2	1	3	nt	nt
Cn1nc([N+](=O)[O-])nc1S(C)(=O)=O	-8	37	?	36	18	54*
C[C@H](CO)N1C[C@H](C)[C@H](CN(C)C(=O)NC2CCCCC2)OCCCC[C@H](C)Oc2ccc(NS(=O)(=O)c3cn(C)cn3)cc2C1=O	nt	-3	-9	31	nt	nt
CC(C)C(=O)N1CCN(c2ccc(NC(=S)NC(=O)c3cc4ccccc4o3)cc2)CC1	18	nt	3	-32	46	-19
CCCN1[C@H](C(=O)N[C@@H](C)c2ccccc2)[C@@H](CO)[C@@H]2Cn3c(ccc(-c4cccc(F)c4)c3=O)[C@@H]21	nt	7	nt	2	nt	nt
C[n+]1c2n(c3ccccc31)N=C(c1cc(C(C)(C)C)c(O)c(C(C)(C)C)c1)CS2	45*	47	92*	86*	57*	88*
Cc1cc(C(=O)Nc2ccc3c(c2)C(=O)N(C)[C@@H]2CC[C@H](CC(=O)N[C@H](C)c4ccccc4)O[C@@H]2CO3)no1	nt	3	8	5	nt	nt
CCC(=O)N[C@H]1CC[C@@H](CC(=O)NCc2ccccc2OC)O[C@H]1CO	nt	6	-11	-6	nt	nt
O=C(NC(=S)Nc1ccc(CN2CCOCC2)cc1)c1ccc([N+](=O)[O-])cc1	-1	-5	-14	9	3	5
C#Cc1cccc(NC(=O)Cc2cccs2)c1	-5	-1	-9	-10	-10	-10
O=C(C[C@H]1C[C@H](C(=O)N2CCCCC2)[C@@]2(CCc3ccccc3)c3[nH]c4ccc(Cl)cc4c3CCN2C1=O)NCc1cccc(C(F)(F)F)c1	14	1	-17	7	16	53*
O=C(N/N=C/c1ccc(Cl)c([N+](=O)[O-])c1)c1cc(-c2ccc3c4c(cccc24)CC3)n[nH]1	35	24	97*	2	6	64*

Assay outcomes deposited in PubChem BioAssay by several laboratories.
